Eight molecules from PubChem BioAssay (NCI) can be followed below.

SMILES strings stand for the structures. This is part of a sample that, as a whole, favours compounds with a hit. Of some 83,000 tested, about 20% had one in any assay.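 Growth was measured after 48 h exposure to one concentration of compound in 96-well plates. Values under 10 count as active.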 Unmarked numbers belong to inactive results. The source made the active and inactive calls.

Holding throughout (experiment): NCI-60 one-dose screen, 48 h (100 = growth as untreated, 0 = no growth, -100 = all killed)
One assay deals with HCT-15 colon. The settings on record: 10 µM unless noted.
Another assay concerns HT29 colon. The settings on record: 10 µM unless noted.
The next assay concerns SNB-75 CNS. The settings on record: 10 µM unless noted.
Another assay concerns SNB-19 CNS. The settings on record: 10 µM unless noted.
Another assay deals with PC-3 prostate. The settings on record: 10 µM unless noted.
The subject of a further assay is SK-MEL-5 melanoma. The settings on record: 10 µM unless noted.
Another assay relates to UACC-62 melanoma. The settings on record: 10 µM unless noted.
A further assay has as its system LOX IMVI melanoma. The settings on record: 10 µM.
In the next assay the test system is SK-MEL-28 melanoma. The settings on record: 10 µM unless noted.
The test system of the next assay is SK-MEL-2 melanoma. The settings on record: 10 µM unless noted.
Another assay has as its system SN12C renal. The settings on record: 10 µM unless noted.
In the next assay the test system is UO-31 renal. The settings on record: 10 µM unless noted.
The test system of the next assay is ACHN renal. The settings on record: 10 µM unless noted.
For a further assay, the system named is CAKI-1 renal. The settings on record: 10 µM unless noted.
The test system of the next assay is A498 renal. The settings on record: 10 µM unless noted.
The next assay has as its system CCRF-CEM leukemia. The settings on record: 10 µM unless noted.
The test system of the next assay is MOLT-4 leukemia. The settings on record: 10 µM unless noted.
Another assay relates to EKVX NSCLC. The settings on record: 10 µM unless noted.
A further assay has as its system TK-10 renal. The settings on record: 10 µM unless noted.
The next assay has as its system U251 CNS. The settings on record: 10 µM unless noted.

In the case of `Oc1ccc2c(c1)CCc1ccccc1-2`, the growth in the assay on HCT-15 colon was 92.6%; in the assay on HT29 colon, 95%; in the assay with SNB-75 CNS, 56.1%; in the assay with SNB-19 CNS, 102%; with PC-3 prostate it was 99.2%; in the assay on SK-MEL-5 melanoma, 97.8%. For the same molecule, the growth was 104% in the assay with UACC-62 melanoma; 107% in the assay on LOX IMVI melanoma; 105% in the assay on SK-MEL-28 melanoma; 115% in the assay with SK-MEL-2 melanoma; 107% with SN12C renal; 90.3% in the assay with UO-31 renal. In addition, the growth in the assay on ACHN renal was 109%; with CAKI-1 renal, 101%; in the assay on A498 renal it was 68.6%; in the assay on CCRF-CEM leukemia, 97.3%; in the assay on MOLT-4 leukemia, 103%.
With `O=C(/C=C/C(Cl)(Cl)Cl)Nc1ccc(Cl)cc1`, the growth with HCT-15 colon is 88.3%; in the assay on HT29 colon, 94.7%; in the assay with SNB-75 CNS, 110%; with SNB-19 CNS, 103%; in the assay with PC-3 prostate it was 104%; with SK-MEL-5 melanoma it was 90.8%. The growth in the assay on UACC-62 melanoma was 98.5%; in the assay on LOX IMVI melanoma, -69.8% (active); in the assay with SK-MEL-2 melanoma, 84.6%; in the assay with EKVX NSCLC, 94.2%; in the assay with SN12C renal it was 101%; with UO-31 renal it was -78% (active). In addition, the growth in the assay with TK-10 renal was 129%; in the assay on ACHN renal it was 104%; with CAKI-1 renal it was 101%; in the assay on A498 renal, 101%; in the assay with CCRF-CEM leukemia it was 73.2%; in the assay on MOLT-4 leukemia it was 84.2%.
Take `COc1ccc(NC(=O)/C(=C/N2C(=O)/C(=C/c3ccc(OC)c(OC)c3)NC2=S)C(C)=O)cc1`: the growth was 80.1% in the assay on HCT-15 colon; 92.8% in the assay on HT29 colon; 38.1% in the assay with SNB-75 CNS; 57.3% in the assay on U251 CNS; 62.4% in the assay with PC-3 prostate; 68.9% with SK-MEL-5 melanoma. Moreover, the growth with UACC-62 melanoma was 53.9%; in the assay on LOX IMVI melanoma, 58.9%; in the assay on SK-MEL-28 melanoma it was 77.2%; with SK-MEL-2 melanoma it was 87.1%; in the assay on EKVX NSCLC it was 93.5%; with SN12C renal, 80.8%. For the same molecule, the growth was 54.6% in the assay on UO-31 renal; 110% in the assay on TK-10 renal; 79.6% in the assay with ACHN renal; 92.3% in the assay with CAKI-1 renal; 87.6% in the assay on A498 renal; 80.3% with CCRF-CEM leukemia.
On to `Cn1ccc(=Nc2ccc(NC(=O)c3ccc(N=c4ccn(C)c5ccc([N+](=O)[O-])cc45)cc3)cc2)cc1`, for which the growth in the assay with HCT-15 colon was 98.2%; with HT29 colon it was 73%; in the assay with SNB-75 CNS it was -9.29% (active); in the assay on U251 CNS it was -17.5% (active); in the assay with PC-3 prostate it was 44%; in the assay on SK-MEL-5 melanoma, 89.8%. Moreover, the growth was 70.1% in the assay on UACC-62 melanoma; 56.2% in the assay on LOX IMVI melanoma; 87.3% in the assay on SK-MEL-28 melanoma; 91.1% in the assay with SK-MEL-2 melanoma; 77.5% in the assay with EKVX NSCLC; 45.3% with SN12C renal. Besides, the growth in the assay on UO-31 renal is 82.6%; in the assay on TK-10 renal it was 122%; in the assay with ACHN renal, 99.2%; in the assay on CAKI-1 renal it was 113%; in the assay on A498 renal, 97.6%; with CCRF-CEM leukemia, 89.2%. Moreover, the growth in the assay with MOLT-4 leukemia is 126%.
On to `COc1ccc2nc3cc([N+](=O)[O-])ccc3c(NNc3ccccc3)c2c1`, for which the growth in the assay on HCT-15 colon is 69.4%; in the assay on HT29 colon, 94%; in the assay with SNB-75 CNS, 23.5%; in the assay on SNB-19 CNS, 73%; in the assay with SK-MEL-5 melanoma it was 88.5%; in the assay on UACC-62 melanoma, 74.6%. The growth with LOX IMVI melanoma is 84.2%; with SK-MEL-28 melanoma, 97.1%; in the assay on SK-MEL-2 melanoma, 74.9%; in the assay with EKVX NSCLC, 83.1%; in the assay with SN12C renal, 92.4%; with UO-31 renal it was 91.4%. Further, the growth was 60% with TK-10 renal; 68.7% in the assay with ACHN renal; 86.1% with CAKI-1 renal; 90.6% with CCRF-CEM leukemia; 128% in the assay with MOLT-4 leukemia.
As to `COc1cc(-c2ccc(-[n+]3nc(-c4ccc([N+](=O)[O-])cc4)nn3-c3ccc([N+](=O)[O-])cc3)c(OC)c2)ccc1-[n+]1nc(-c2ccc([N+](=O)[O-])cc2)nn1-c1ccc([N+](=O)[O-])cc1`, the growth in the assay on HCT-15 colon was 29.7%; with HT29 colon, -6.65% (active); in the assay on SNB-19 CNS, 40.8%; in the assay on U251 CNS it was 43.9%; with PC-3 prostate, 47.9%; in the assay with SK-MEL-5 melanoma it was 47.4%. Also, the growth with UACC-62 melanoma is 85.9%; with LOX IMVI melanoma, -75.5% (active); with SK-MEL-28 melanoma it was 73.1%; in the assay on SN12C renal, 2.95% (active); in the assay with UO-31 renal, 6.95% (active); with TK-10 renal, -9.35% (active). The growth was 9.61% (active) with ACHN renal; -9.54% (active) in the assay with CAKI-1 renal; -22.2% (active) in the assay with A498 renal; 12.7% in the assay with CCRF-CEM leukemia; 17.9% in the assay on MOLT-4 leukemia.
For `CN1CSC(=S)N(Cc2ccccc2)C1`, the growth is 84.8% in the assay on HCT-15 colon; 24.9% in the assay with HT29 colon; 95.5% with SNB-19 CNS; 100% with U251 CNS; 95.4% in the assay with PC-3 prostate; 96.8% in the assay with SK-MEL-5 melanoma. Moreover, the growth with UACC-62 melanoma is 85.8%; in the assay with LOX IMVI melanoma, 11.3%; in the assay with SK-MEL-28 melanoma it was 120%; with SK-MEL-2 melanoma it was 73.3%; in the assay on EKVX NSCLC it was 118%; with SN12C renal it was 99.9%. Besides, the growth with UO-31 renal was 69.5%; in the assay on TK-10 renal it was 28.6%; with ACHN renal, 102%; in the assay on CAKI-1 renal, 80%; with A498 renal, 145%; in the assay on CCRF-CEM leukemia it was 59.3%. In the assay on MOLT-4 leukemia, the growth is 64.5%.
Turning to `Cc1nn(CCO)c(C)c1N=[N+]([O-])c1c(C)nn(CCO)c1C`, the growth with HCT-15 colon was -4.21% (active); in the assay with HT29 colon, -14% (active); with SNB-19 CNS, 98.2%; in the assay with U251 CNS, 69.6%; in the assay on PC-3 prostate it was 76.6%; with SK-MEL-5 melanoma, 71.5%. Further, the growth is 61% in the assay with UACC-62 melanoma; 16% in the assay on LOX IMVI melanoma; 83.2% with SK-MEL-28 melanoma; 58.1% in the assay with SK-MEL-2 melanoma; 23.4% in the assay with EKVX NSCLC; 60% in the assay with SN12C renal. Further, the growth in the assay on UO-31 renal is -93.6% (active); in the assay with TK-10 renal, -46.9% (active); in the assay on ACHN renal, -42.8% (active); in the assay with A498 renal, 105%; in the assay with CCRF-CEM leukemia it was 1.91% (active).
